Structures are written as SMILES. Inconclusive results are not listed. The source made the active and inactive calls. Unless noted, calls follow the shape of the dose curve; as a rule, active = well fitted curve in the direction sought with a large enough effect in the repeat runs; inconclusive = weak or mixed curves; inactive = no such curve, though single readings can be large; an effect the other way counts as inactive or inconclusive.

Assay [1] can be described thus: qHTS assay to test for compound auto fluorescence at 535 nm (green) in HEK293 cells (AID 720680). On the technique in general: Quantitative high-throughput screening tests each substance at several concentrations.
Assay [2] in a line: qHTS assay to test for compound auto fluorescence at 460 nm (blue) in HEK293 cell free culture (AID 720681). The gist of the method: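 Compounds were added to cell-free DMEM with 10% FBS and fluorescence read directly. The blue channel used 405 nm excitation and 460 nm emission, with triamterene as the reference fluorophore.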
Assay [3] can be described thus: qHTS assay to test for compound auto fluorescence at 535 nm (green) in HEK293 cell free culture (AID 720682). The gist of the method: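 DMEM + 10% FBS, cell-free; cpd or DMSO pinned in; Ex485/Em535 read; output as fluorescein-equivalent signal.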
Assay [4] in a line: qHTS assay to test for compound auto fluorescence at 590 nm (red) in HEK293 cell free culture (AID 720683). The gist of the method: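 Cell-free wells of DMEM with 10% FBS received compound, and intrinsic fluorescence was read at excitation/emission 540/590 nm. Values expressed as equivalence to Rose Bengal sodium.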
The nature of assay [5]: qHTS assay to test for compound auto fluorescence at 590 nm (red) in HepG2 cell free culture (AID 720684). The method in brief:
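Compound was pinned into wells holding MEM with 10% FBS and no cells, and red fluorescence was read at Ex/Em 540/590 nm. Signal is expressed as auto fluorescence equivalency relative to Rose Bengal sodium.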

A short description of assay [6]: qHTS assay to test for compound auto fluorescence at 460 nm (blue) in HepG2 cell free culture (AID 720685). The gist of the method:
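Compound (23 nL) or DMSO pinned into cell-free MEM with 10% FBS; blue fluorescence read at 405/460 nm excitation/emission, expressed as auto-fluorescence equivalency to triamterene.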

The nature of assay [7]: qHTS assay to test for compound auto fluorescence at 535 nm (green) in HepG2 cell free culture (AID 720686).
Assay [8] can be described thus: qHTS assay to test for compound auto fluorescence at 460 nm (blue) in HepG2 cells (AID 720687). The method in brief: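 HepG2 cells in MEM with 10% FBS, attached overnight at 37 C, were exposed to compound or DMSO for 1 hr at 37 C, 5% CO2. Blue fluorescence was read at 405/460 nm, with triamterene as reference fluorophore.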
In assay [9] the target is Glucocorticoid receptor (Homo sapiens) (UniProt P04150). Kind of assay: qHTS assay to identify small molecule agonists of the glucocorticoid receptor (GR) signaling pathway (AID 720691; active = well fitted activation curve with a large enough effect in the signal ratio in the repeat runs, not every such curve was filed as active; the % refers to the signal ratio). To be noted: GR-bla HeLa, beta-lactamase reporter ratio, 18 h; activation: at 62.4 µM (top of the series). The gist of the method: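 Beta-lactamase reporter activity, read as fluorescence intensity, was measured in GR-bla HeLa cells exposed to compounds for 18 h at 37 C and then loaded with LiveBLAzer B/G FRET substrate for 2 h at room temperature.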
Glucocorticoid receptor (Homo sapiens), sequence (P04150 whole entry, looked up): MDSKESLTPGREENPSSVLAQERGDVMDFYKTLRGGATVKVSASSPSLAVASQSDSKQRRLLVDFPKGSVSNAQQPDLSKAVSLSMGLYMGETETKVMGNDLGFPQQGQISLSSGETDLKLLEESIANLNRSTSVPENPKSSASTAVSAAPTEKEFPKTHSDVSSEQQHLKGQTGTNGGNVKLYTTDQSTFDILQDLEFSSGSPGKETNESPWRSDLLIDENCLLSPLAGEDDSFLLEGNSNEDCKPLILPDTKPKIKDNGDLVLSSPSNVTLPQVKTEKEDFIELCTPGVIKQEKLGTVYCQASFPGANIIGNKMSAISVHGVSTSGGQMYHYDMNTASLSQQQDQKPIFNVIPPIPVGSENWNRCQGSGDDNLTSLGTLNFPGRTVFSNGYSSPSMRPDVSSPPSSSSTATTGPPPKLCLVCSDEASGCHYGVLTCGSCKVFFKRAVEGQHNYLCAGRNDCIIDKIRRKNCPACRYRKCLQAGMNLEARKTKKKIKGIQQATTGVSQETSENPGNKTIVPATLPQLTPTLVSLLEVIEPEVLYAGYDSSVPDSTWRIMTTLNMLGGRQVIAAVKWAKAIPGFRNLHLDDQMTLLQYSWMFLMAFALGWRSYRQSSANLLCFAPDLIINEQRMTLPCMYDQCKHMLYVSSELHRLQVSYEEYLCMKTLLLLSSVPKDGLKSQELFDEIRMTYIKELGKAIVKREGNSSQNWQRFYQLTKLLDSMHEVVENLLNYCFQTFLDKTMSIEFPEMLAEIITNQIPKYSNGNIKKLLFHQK

Assay [10] has the same target. As to the kind of experiment: qHTS assay to identify small molecule antagonists of the glucocorticoid receptor (GR) signaling pathway (AID 720692; active = well fitted inhibition curve with a large enough effect in the signal ratio in the repeat runs, not every such curve was filed as active; the % refers to the signal ratio). The method in brief:
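Fluorescence from cleaved LiveBLAzer B/G FRET substrate reports GRE-driven beta-lactamase in HeLa cells; compounds are tested against 5 nM dexamethasone (final) over 18 h at 37 C, substrate incubation 2 h at room temperature.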

The nature of assay [11]: qHTS assay to identify small molecule antagonists of the glucocorticoid receptor (GR) signaling pathway - cell viability counter screen (AID 720693). Also: nearly all actives have a fitted effect of over 55% in size.
Assay [12] is described as follows: qHTS assay for identifying genotoxic compounds that show differential cytotoxicity against isogenic chicken DT40 cell lines with known DNA damage response pathways - wild type cell line (AID 743012). Also: nearly all actives have a fitted effect of over 60% in size. Also: potency is read from the fitted curve at half-maximal effect. The method in brief:
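Quantitative HTS on parental DT40 cells: 40 h compound treatment at 37 C/5% CO2, with viability then determined by CellTiter-Glo luminescence. Values serve as the DNA repair-proficient reference for differential cytotoxicity.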

Assay [13] in a line: qHTS assay for identifying genotoxic compounds that show differential cytotoxicity against isogenic chicken DT40 cell lines with known DNA damage response pathways - Rev3 mutant cell line (AID 743014). Also: nearly all actives have a fitted effect of over 55% in size. Also: potency is read from the fitted curve at half-maximal effect.
A short description of assay [14]: qHTS assay for identifying genotoxic compounds that show differential cytotoxicity against isogenic chicken DT40 cell lines with known DNA damage response pathways - Rad54/Ku70 mutant cell line (AID 743015). Also: nearly all actives have a fitted effect of over 60% in size. Also: potency is read from the fitted curve at half-maximal effect.
The nature of assay [15]: qHTS assay to identify small molecule antagonists of the androgen receptor (AR) signaling pathway - cell viability counter screen (AID 743033; also: nearly all actives have a fitted effect of over 45% in size).
A short description of assay [16]: qHTS assay to identify small molecule antagonists of the androgen receptor (AR) signaling pathway using the MDA cell line - cell viability counter screen (AID 743041; also: nearly all actives have a fitted effect of over 45% in size). The method in brief: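 MDA-kb2 AR-luc cells (MMTV-luciferase, AR/GR responsive) treated with compounds plus R1881 agonist for 16 h at 37C. CellTiter-Fluor added at 15.5 h; fluorescence read after 30 min in the same wells.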

Consider `CC(O)[C@@H]1NC(=O)[C@H](CCCCN)NC(=O)[C@@H](Cc2c[nH]c3ccccc23)NC(=O)[C@H](Cc2ccccc2)NC(=O)[C@@H](NC(=O)[C@H](N)Cc2ccccc2)CSSC[C@@H](C(=O)N[C@H](CO)[C@@H](C)O)NC1=O` (some centres undefined), for which the Potency result in assay [1], in assay [2], in assay [3], in assay [4], in assay [5] and in assay [7] was “inactive” throughout. The Potency entry in [9], in [10], in [11], in assay [12], in assay [13] and in assay [14] was “inactive” in each case. Besides, the Potency entry in assay [15] and in [16] was “inactive” each time. Moreover, the molecule was classed as inactive in assay [6] and in assay [8].
`Cc1ccc(/C(=C\CN2CCCC2)c2cccc(/C=C/C(=O)O)n2)cc1`: the Potency result in assay [1], in [2], in [3], in assay [4], in [5] and in assay [7] was “inactive” each time. Further, the Potency entry in assay [9], in [10], in assay [11], in assay [12], in assay [13] and in [14] was “inactive” in each case. Also, the Potency entry in assay [15] and in assay [16] was “inactive” each time. Besides, the outcome in assay [6] and in [8] was inactive.
With `CC1(C)S[C@@H]2[C@H](NC(=O)C(C(=O)O)c3ccsc3)C(=O)N2[C@H]1C(=O)O` (some centres undefined), the Potency entry in [1], in assay [2], in [3], in [4], in assay [5] and in [7] was “inactive” throughout. For the same molecule, the Potency result in assay [9], in assay [10], in [11], in [12], in assay [13] and in assay [14] was “inactive” each time. Also, the Potency entry in assay [15] and in assay [16] was “inactive” each time. Moreover, the molecule was called inactive in assay [6] and in assay [8].
Take `CCOc1cc(-c2nccc3cc(OC)c(OC)cc23)cc(OCC)c1OCC`: the Potency result in assay [1], in [2], in [3], in [4], in assay [5] and in [7] was “inactive” throughout. Moreover, the Potency result in [9], in assay [10], in assay [11], in assay [15] and in assay [16] was “inactive” throughout. Besides, the result in assay [6] and in assay [8] was inactive. The Potency in [12] is 4.22 µM (active); in [13] it was 6.68 µM (active); in [14] it was 8.41 µM (active).
In the case of `CCNC(=O)[C@@H]1CCCN1C(=O)[C@H](CCCN=C(N)N)NC(=O)[C@H](CC(C)C)NC(=O)[C@@H](CC(C)C)NC(=O)[C@H](Cc1ccc(O)cc1)NC(=O)[C@H](CO)NC(=O)[C@H](Cc1c[nH]c2ccccc12)NC(=O)[C@H](Cc1cnc[nH]1)NC(=O)[C@@H]1CCC(=O)N1`, the Potency result in [1], in [2], in [3], in assay [4], in assay [5] and in assay [7] was “inactive” each time. Further, the Potency entry in [9], in assay [10], in [11], in assay [12], in assay [13] and in assay [14] was “inactive” throughout. Also, the Potency result in assay [15] and in assay [16] was “inactive” each time. Moreover, the call in assay [6] and in [8] was inactive.
With `COc1ccc2cc([C@H](C)CO)ccc2c1`, the Potency result in assay [1], in assay [2], in assay [3], in [4], in assay [5] and in [7] was “inactive” in each case. The Potency result in assay [9], in assay [10], in assay [11], in [12], in [13] and in assay [14] was “inactive” in each case. Besides, the Potency result in assay [15] and in assay [16] was “inactive” throughout. Besides, the call in [6] and in [8] was inactive.
Turning to `Cn1nnnc1SCC1=C(C(=O)O)N2C(=O)[C@@H](NC(=O)[C@H](O)c3ccccc3)[C@H]2SC1`, the Potency result in assay [1], in assay [2], in assay [3], in assay [4], in [5] and in [7] was “inactive” in each case. Besides, the Potency result in [9], in [10], in assay [11], in assay [12], in assay [13] and in assay [14] was “inactive” throughout. Also, the Potency result in assay [15] and in [16] was “inactive” each time. Also, the molecule was called inactive in assay [6] and in assay [8].
As for `CCCCCCCCCCCCCCCCCC(=O)OCCO`, the Potency result in assay [1], in assay [2], in assay [3], in assay [4], in [5] and in [7] was “inactive” in each case. The Potency result in [9], in [10], in assay [11], in assay [12], in assay [13] and in assay [14] was “inactive” throughout. In addition, the Potency result in assay [15] and in assay [16] was “inactive” throughout. Besides, the outcome in assay [6] and in [8] was inactive.
For the molecule `COc1ccc(CCNC[C@H](O)c2ccc(O)cc2)cc1OC`, the Potency entry in assay [1], in assay [2], in [3], in assay [4], in assay [5] and in assay [7] was “inactive” throughout. Moreover, the Potency result in assay [9], in assay [10], in [11], in assay [12], in assay [13] and in assay [14] was “inactive” throughout. In addition, the Potency result in assay [15] and in assay [16] was “inactive” in each case. The outcome in assay [6] and in assay [8] was inactive.
Consider `CCOC(=O)[C@H](CCc1ccccc1)N[C@@H](C)C(=O)N1CC2(C[C@H]1C(=O)O)SCCS2`, for which the Potency entry in assay [1], in assay [2], in [3], in [4], in assay [5] and in assay [7] was “inactive” throughout. Further, the Potency entry in assay [9], in [10], in [11], in [12], in assay [13] and in [14] was “inactive” throughout. Besides, the Potency result in assay [15] and in assay [16] was “inactive” throughout. Besides, the molecule was classed as inactive in assay [6] and in assay [8].
Turning to `O=C(O)COc1ccc(CCNS(=O)(=O)c2ccccc2)s1`, the Potency entry in assay [1], in [2], in assay [3], in assay [4], in assay [5] and in assay [7] was “inactive” each time. Further, the Potency entry in [9], in assay [10], in assay [11], in assay [12], in [13] and in assay [14] was “inactive” in each case. Further, the Potency entry in assay [15] and in assay [16] was “inactive” each time. Moreover, the molecule was called inactive in assay [6] and in assay [8].
As to `CC(C)(C)NC[C@H](O)COc1ccccc1C1CCCC1`, the Potency result in assay [1], in [2], in assay [3], in assay [4], in assay [5] and in assay [7] was “inactive” in each case. For the same molecule, the Potency result in assay [9], in assay [10], in assay [11], in [15] and in assay [16] was “inactive” each time. In addition, the outcome in assay [6] and in assay [8] was inactive. Besides, the Potency in assay [12] was 6.39 µM (active); in assay [13], 10.1 µM (active); in [14] it was 10.1 µM (active).
In the case of `CCCC(CCC)C(N)=O`, the Potency result in [1], in [2], in [3], in [4], in [5] and in assay [7] was “inactive” each time. The Potency result in assay [9], in [10], in assay [11], in assay [12], in assay [13] and in assay [14] was “inactive” throughout. Further, the Potency entry in assay [15] and in assay [16] was “inactive” throughout. Moreover, the outcome in [6] and in assay [8] was inactive.
As to `CCC(C)(C)OC(=O)N[C@@H](Cc1c[nH]c2ccccc12)C(=O)N[C@@H](CCSC)C(=O)N[C@@H](CC(=O)O)C(=O)N[C@@H](Cc1ccccc1)C(N)=O`, the Potency result in [1], in assay [2], in [3], in assay [4], in assay [5] and in assay [7] was “inactive” in each case. The Potency result in assay [9], in assay [10], in [11], in assay [12], in assay [13] and in assay [14] was “inactive” throughout. For the same molecule, the Potency result in assay [15] and in [16] was “inactive” in each case. The molecule was called inactive in assay [6] and in assay [8].

The values above are taken from PubChem BioAssay (Tox21).
